Results on five compounds are retold here after PubChem BioAssay.

A short description of assay [1]: growth inhibition of DIPG glioma cells, dose response, cell-based, SU-DIPG-XVII, MIPE5.0, CellTiter-Glo, qHTS (AID 1347060; cut-off not given, nearly all actives have AC50 up to about 26 µM;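 on AC50: cells exposed to compound for 48 hours before viability readout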). To be noted: SU-DIPG-XVII viability, CellTiter-Glo ATP luminescence. Background: In ATP-based viability assays light output follows the ATP content of the culture.
Assay [2] can be described thus: growth inhibition of DIPG glioma cells, dose response, cell-based, SU-DIPG-XIII, MIPE4.0, CellTiter-Glo, qHTS (AID 1347061; cut-off not given, nearly all actives have AC50 up to about 37 µM;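 further: cells exposed to compound for 48 hours before readout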). To be noted: SU-DIPG-XIII viability, CellTiter-Glo ATP luminescence.
A short description of assay [3]: growth inhibition of DIPG glioma cells, dose response, cell-based, JHH-DIPG-1, MIPE4.0, CellTiter-Glo, qHTS (AID 1347062; cut-off not given, nearly all actives have AC50 up to about 27 µM). The settings on record: JHH-DIPG-1 viability, CellTiter-Glo ATP luminescence.
A short description of assay [4]: viability loss in pontine glioma line – cell-based, SU-DIPG-XXV, MIPE5.0, CellTiter-Glo, qHTS, dose response (AID 1347065; cut-off not given, nearly all actives have AC50 up to about 26 µM;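 further: cells exposed to compound for 48 hours before ATP readout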). To be noted: CellTiter-Glo ATP luminescence.
The nature of assay [5]: SU-DIPG-VI glioma cell viability, MIPE4.0 library, CellTiter-Glo luminescence, qHTS (AID 1347066; cut-off not given, nearly all actives have AC50 up to about 30 µM;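 further: cells exposed to compound for 48 hours before readout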). The settings on record: CellTiter-Glo ATP luminescence.
A short description of assay [6]: JHH-DIPG-1 glioma cell viability, MIPE5.0 library, CellTiter-Glo luminescence, qHTS (AID 1347067; cut-off not given, nearly all actives have AC50 up to about 26 µM;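 further: cells exposed to compound for 48 hours before readout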). The settings on record: JHH-DIPG-1 glioma viability, CellTiter-Glo ATP luminescence.
Assay [7] in a line: SU-DIPG-XXV glioma cell viability, MIPE5.0 library, qHTS (AID 1347068; cut-off not given, nearly all actives have IC50 up to about 30 µM). Background: qHTS replaces the single test concentration by a dilution series.
The nature of assay [8]: growth inhibition of DIPG glioma cells, dose response, cell-based, SU-DIPG-IV, MIPE4.0, CellTiter-Glo, qHTS (AID 1347063; cut-off not given, nearly all actives have AC50 up to about 30 µM;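 further: compound exposure lasted 48 hours before the viability readout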). To be noted: SU-DIPG-IV viability, CellTiter-Glo ATP luminescence.
The nature of assay [9]: growth inhibition of DIPG glioma cells, dose response, cell-based, SU-DIPG-XIII, MIPE5.0, CellTiter-Glo, qHTS (AID 1347064; cut-off not given, nearly all actives have AC50 up to about 23 µM;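 on AC50: cells exposed to compound for 48 hours before the viability read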). The settings on record: SU-DIPG-XIII viability, CellTiter-Glo ATP luminescence.
Assay [10] can be described thus: sensitizers of A549 cells to miR-34 induction, primary screen, imaging, A549 dox-inducible miR-34, nuclei and caspase counts (AID 1347080;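 active means compounds whose cell count with miR-34 switched on is under 0.7 times the count with it off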). The settings on record: A549 miR-34 inducible, Hoechst nuclei count, 48 h.
Assay [11] in a line: survival rescue of mitochondrial mutant cells in low glucose, primary screen, MELAS cybrids, Rieske KO mouse fibroblasts, CellTiter-Glo (AID 1508586;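 active means mean z-score across replicates of 1.96 or higher in either the MELAS or the Rieske mutant cell line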;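 further: z relative to plate mean and SD of compound and empty wells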).
Assay [12] can be described thus: modifiers of HSF1 nuclear foci, imaging, Selleck Cancer Library (AID 1347162; in the data active means plate-normalised HSF1 focus index below about 0.46). The settings on record: human cells, at 10 µM; SSMD: measured here: HSF1 foci SSMD mean; cell count: measured here: cell number; plate-normalised HSF1 focus index: stronger effect = lower value.
The nature of assay [13]: ovarian cancer cell viability with rucaparib, profiling panel, oncology-focused library, rucaparib conditional (AID 1508598). The settings on record: patient-derived ovarian cancer cells, CellTiter-Glo viability, 144 h, stronger effect = lower value.
[14] abbreviates: stronger effect = lower value, cell number ratio, induced over uninduced.
The mark [15] stands for this setting: measured here: relative caspase fold change +Dox/-Dox.
Where [16] appears, read: measured here: total cells with miR-34 induction, stronger effect = lower value.
The mark [17] stands for this setting: measured here: total cells without miR-34 induction.
[18] abbreviates: MELAS cybrid survival, CellTiter-Glo 48 h, stronger effect = higher value.
[19] abbreviates: Rieske KO mouse fibroblast survival, CellTiter-Glo 72 h.

SMILES strings stand for the structures. Where “and” joins values, the source holds several entries; their conditions need not be identical. Equal values may be shown once. Inconclusive results are not listed. Calls of active or inactive are those of the source.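 How the source made its calls, unless noted: active means normalized viability below 100% at a tested concentration; inactive means the rest.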

By AC50 is commonly meant the concentration giving half of the maximal activity seen. For orientation: viability means a read-out of living cells in per cent, often relative to untreated cells.

Take `CCNC(=O)[C@H]1O[C@@H](n2cnc3c(N)nc(NCCc4ccc(CCC(=O)O)cc4)nc32)[C@H](O)[C@@H]1O`: the compound was called inactive in [1], in [2], in assay [3], in assay [4], in [5] and in assay [6]. Moreover, the result in assay [7] was inactive.
As to `Cc1cnc(-c2cc(N3CCN(C(=O)CCS(C)(=O)=O)CC3)ncc2Cl)c(C)c1`, the compound was classed as inactive in assay [1], in assay [2], in [8], in assay [9], in [4] and in [5]. Besides, the compound was classed as inactive in [6] and in [7]. In addition, the values for the fold change in [10] (setting [14]) and in [10] (setting [15]) were 0.856 (inactive) and 0.666, respectively. The values for the cell count in [10] (setting [16]) and in assay [10] (setting [17]) were 8550 and 10000, respectively. Also, the z-score in assay [11] (setting [18]) is -0.296 (inactive); in assay [11] (setting [19]) it was 0.28.
`COc1cccc(OC)c1-c1cc(C(=O)NC2(C(=O)O)C3CC4CC(C3)CC2C4)nn1-c1ccnc2cc(Cl)ccc12` (stereo not given): the AC50 in assay [1] was 14.8 µM (active); in [4] it was 18.6 µM (active). Further, the result in assay [2], in assay [3], in assay [5] and in assay [7] was inactive.
`CN(C)C(=O)c1ccc(S(=O)(=O)c2ccc(NC(=O)[C@@](C)(O)C(F)(F)F)c(Cl)c2)cc1`: the result in [1], in assay [2], in [3] and in [6] was inactive.
In the case of `Cc1cccc(-c2[nH]c(C(C)(C)C)nc2-c2ccc3nccnc3c2)n1`, the outcome in assay [1] and in assay [7] was inactive. Further, the AC50 was 2.35 µM (active) in assay [2]; 20.9 µM (active) in assay [8]; 9.34 µM (active) in assay [9]; 10.5 µM (active) in assay [4]; 4.69 µM (active) in assay [5]; 5.9 µM (active) in assay [6]. The fold change in assay [10] (setting [14]) was 1.02 (inactive) and 0.895 (inactive); in assay [10] (setting [15]) it was 0.491 and 0.704. The cell count in [10] (setting [16]) was 4120 and 3500; in assay [10] (setting [17]), 4050 and 3910; in assay [12] it was 7730. Also, in assay [12], the SSMD was found to be 1.52. Also, the plate-normalised HSF1 focus index in [12] is 1.09 (inactive). In addition, the z-score in [11] (setting [18]) was -0.318 (inactive); in assay [11] (setting [19]) it was -0.927. Further, the viability in [13] (at 0.000305 µM, OCI-C5x cells, with rucaparib 10 µM, 100% = cells with rucaparib alone) is 121% (inactive); in assay [13] (at 0.000305 µM, OCI-C5x cells, without rucaparib), 111% (inactive); in assay [13] (at 0.000305 µM, OCI-P5x cells, with rucaparib 20 µM, 100% = cells with rucaparib alone) it was 101% (inactive); in [13] (at 0.000305 µM, OCI-P5x cells, without rucaparib), 95.1% (active); in [13] (at 0.00122 µM, OCI-C5x cells, with rucaparib 10 µM, 100% = cells with rucaparib alone) it was 106% (inactive); in assay [13] (at 0.00122 µM, OCI-C5x cells, without rucaparib), 112% (inactive). For the same compound, the viability is 100% (active) in [13] (at 0.00122 µM, OCI-P5x cells, with rucaparib 20 µM, 100% = cells with rucaparib alone); 98.3% (active) in assay [13] (at 0.00122 µM, OCI-P5x cells, without rucaparib); 120% (inactive) in assay [13] (at 0.00488 µM, OCI-C5x cells, with rucaparib 10 µM, 100% = cells with rucaparib alone); 113% (inactive) in assay [13] (at 0.00488 µM, OCI-C5x cells, without rucaparib); 99.5% (active) in [13] (at 0.00488 µM, OCI-P5x cells, with rucaparib 20 µM, 100% = cells with rucaparib alone); 98.9% (active) in [13] (at 0.00488 µM, OCI-P5x cells, without rucaparib). The viability in [13] (at 0.0195 µM, OCI-C5x cells, with rucaparib 10 µM, 100% = cells with rucaparib alone) is 119% (inactive); in [13] (at 0.0195 µM, OCI-C5x cells, without rucaparib), 116% (inactive); in assay [13] (at 0.0195 µM, OCI-P5x cells, with rucaparib 20 µM, 100% = cells with rucaparib alone), 103% (inactive); in assay [13] (at 0.0195 µM, OCI-P5x cells, without rucaparib), 95% (active); in [13] (at 0.0781 µM, OCI-C5x cells, with rucaparib 10 µM, 100% = cells with rucaparib alone), 121% (inactive); in assay [13] (at 0.0781 µM, OCI-C5x cells, without rucaparib), 111% (inactive). Further, the viability in assay [13] (at 0.0781 µM, OCI-P5x cells, with rucaparib 20 µM, 100% = cells with rucaparib alone) is 101% (inactive); in assay [13] (at 0.0781 µM, OCI-P5x cells, without rucaparib), 97.3% (active); in [13] (at 0.313 µM, OCI-C5x cells, with rucaparib 10 µM, 100% = cells with rucaparib alone), 119% (inactive); in assay [13] (at 0.313 µM, OCI-C5x cells, without rucaparib) it was 111% (inactive); in assay [13] (at 0.313 µM, OCI-P5x cells, with rucaparib 20 µM, 100% = cells with rucaparib alone), 112% (inactive); in assay [13] (at 0.313 µM, OCI-P5x cells, without rucaparib) it was 102% (inactive). Besides, the viability was 124% (inactive) in [13] (at 1.25 µM, OCI-C5x cells, with rucaparib 10 µM, 100% = cells with rucaparib alone); 117% (inactive) in assay [13] (at 1.25 µM, OCI-C5x cells, without rucaparib); 121% (inactive) in assay [13] (at 1.25 µM, OCI-P5x cells, with rucaparib 20 µM, 100% = cells with rucaparib alone); 98.6% (active) in assay [13] (at 1.25 µM, OCI-P5x cells, without rucaparib); 139% (inactive) in assay [13] (at 5 µM, OCI-C5x cells, with rucaparib 10 µM, 100% = cells with rucaparib alone); 142% (inactive) in assay [13] (at 5 µM, OCI-C5x cells, without rucaparib). The viability in [13] (at 5 µM, OCI-P5x cells, with rucaparib 20 µM, 100% = cells with rucaparib alone) is 120% (inactive); in assay [13] (at 5 µM, OCI-P5x cells, without rucaparib), 90.7% (active).
